Reference: PubChem BioAssay (NCATS)
Records with an inconclusive call do not appear. A call without a number means that no potency is given here. Active and inactive are the calls of the source. Unless noted, calls come from the whole dose curve; as a rule, active = well fitted curve in the direction sought with a large enough effect; inconclusive = small, poorly fitted or top-dose-only effect, or another doubt; inactive = no such curve, though single readings can be large; an effect the other way counts as inactive or inconclusive.

Key:
[1] = target: Atrial natriuretic peptide receptor 1 (Homo sapiens) (UniProt P16066); experiment: Natriuretic polypeptide receptor (hNpr1) antagonism - Pilot screen (AID 1347049; calls by dose curve;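 note: agonist-evoked cGMP luminescence read 20 min after hNppA addition; series mostly up to about 58 µM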)
Sequence of Atrial natriuretic peptide receptor 1 (Homo sapiens) (P16066 whole entry, looked up): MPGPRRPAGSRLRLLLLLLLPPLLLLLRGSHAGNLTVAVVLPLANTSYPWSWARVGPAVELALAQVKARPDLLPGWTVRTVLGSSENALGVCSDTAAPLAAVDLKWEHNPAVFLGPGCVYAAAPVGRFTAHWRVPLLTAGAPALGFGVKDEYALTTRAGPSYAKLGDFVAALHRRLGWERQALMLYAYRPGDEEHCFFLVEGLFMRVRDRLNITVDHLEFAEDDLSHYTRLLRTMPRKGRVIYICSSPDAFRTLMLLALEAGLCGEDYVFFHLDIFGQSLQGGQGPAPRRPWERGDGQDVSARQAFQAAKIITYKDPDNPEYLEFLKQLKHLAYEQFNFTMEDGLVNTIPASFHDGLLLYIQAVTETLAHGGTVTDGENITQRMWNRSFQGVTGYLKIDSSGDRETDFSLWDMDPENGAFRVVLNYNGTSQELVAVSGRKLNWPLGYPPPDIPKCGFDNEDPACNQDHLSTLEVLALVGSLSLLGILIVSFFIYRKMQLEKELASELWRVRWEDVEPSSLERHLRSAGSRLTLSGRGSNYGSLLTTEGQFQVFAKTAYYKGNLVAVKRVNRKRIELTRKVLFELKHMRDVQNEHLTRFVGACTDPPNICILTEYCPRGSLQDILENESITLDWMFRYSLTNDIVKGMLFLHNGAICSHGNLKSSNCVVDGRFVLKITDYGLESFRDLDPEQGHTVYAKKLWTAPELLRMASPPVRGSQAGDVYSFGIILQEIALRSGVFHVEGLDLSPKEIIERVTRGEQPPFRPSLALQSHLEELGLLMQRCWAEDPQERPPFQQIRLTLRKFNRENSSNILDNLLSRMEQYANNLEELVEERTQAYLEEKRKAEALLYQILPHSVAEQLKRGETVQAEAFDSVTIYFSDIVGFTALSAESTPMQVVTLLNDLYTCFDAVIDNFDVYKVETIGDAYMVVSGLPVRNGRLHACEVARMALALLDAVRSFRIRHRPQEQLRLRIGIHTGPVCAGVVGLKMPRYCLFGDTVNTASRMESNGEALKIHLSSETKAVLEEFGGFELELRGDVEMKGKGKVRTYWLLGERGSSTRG
Method in brief: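 HEK293 cells expressing hNpr1 and GloSensor cGMP luciferase, 1500/well, loaded with 2% GloSensor reagent 2 h, compound 30 min at room temperature; luminescence read before and 20 min after 0.1 nM hNppA stimulation.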

[2] = target: Atrial natriuretic peptide receptor 2 (Homo sapiens) (UniProt P20594); experiment: Natriuretic polypeptide receptor (hNpr2) antagonism - Pilot subtype selectivity assay (AID 1347050; calls by dose curve)
Sequence of Atrial natriuretic peptide receptor 2 (Homo sapiens) (P20594 whole entry, looked up): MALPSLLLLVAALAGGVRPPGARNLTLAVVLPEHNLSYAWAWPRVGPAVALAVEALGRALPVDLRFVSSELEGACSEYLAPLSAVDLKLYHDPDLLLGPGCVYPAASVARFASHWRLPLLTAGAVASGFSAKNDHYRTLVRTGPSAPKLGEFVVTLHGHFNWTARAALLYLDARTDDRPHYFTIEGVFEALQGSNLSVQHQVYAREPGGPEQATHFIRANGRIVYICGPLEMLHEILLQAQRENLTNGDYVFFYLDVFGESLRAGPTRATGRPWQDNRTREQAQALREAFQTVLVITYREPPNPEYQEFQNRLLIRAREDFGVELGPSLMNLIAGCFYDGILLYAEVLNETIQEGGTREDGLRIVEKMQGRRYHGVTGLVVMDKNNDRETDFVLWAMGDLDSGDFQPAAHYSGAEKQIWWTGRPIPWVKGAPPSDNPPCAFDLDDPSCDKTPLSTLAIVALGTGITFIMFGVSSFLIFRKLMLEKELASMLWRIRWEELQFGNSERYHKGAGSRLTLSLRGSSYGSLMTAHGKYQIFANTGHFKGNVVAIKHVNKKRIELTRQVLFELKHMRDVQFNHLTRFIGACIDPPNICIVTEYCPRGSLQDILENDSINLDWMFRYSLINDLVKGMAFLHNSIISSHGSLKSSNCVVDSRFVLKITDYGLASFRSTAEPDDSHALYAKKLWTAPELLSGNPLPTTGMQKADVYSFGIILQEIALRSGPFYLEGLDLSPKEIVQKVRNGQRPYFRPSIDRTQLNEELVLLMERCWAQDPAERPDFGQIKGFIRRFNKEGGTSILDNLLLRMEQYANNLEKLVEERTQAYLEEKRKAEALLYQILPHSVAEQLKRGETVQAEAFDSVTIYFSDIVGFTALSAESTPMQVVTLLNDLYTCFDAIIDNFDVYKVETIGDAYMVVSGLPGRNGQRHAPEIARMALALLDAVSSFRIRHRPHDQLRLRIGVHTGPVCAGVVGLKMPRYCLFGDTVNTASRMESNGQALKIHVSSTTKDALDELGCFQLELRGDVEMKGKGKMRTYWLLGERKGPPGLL
Method in brief: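 HEK293 cells expressing hNpr2 and a GloSensor cGMP luciferase sensor, 1500/well, preloaded 2 h with 2% GloSensor reagent, compound 30 min, then 1 nM hNppC for 20 min. Antagonism from luminescence after versus baseline pre-read; LOPAC in 1:5 titrations.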

[3] = NS1 protein of Zika virus - qHTS assay to identify small molecule inhibitors in human HEK 293 cells (AID 1347053); note: nearly all actives have a fitted effect of over 55% in size; note: potency is the fitted concentration of half-maximal effect
Method in brief: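 HEK 293 cells, seeded 20 h at 37 C, were pretreated with compound 1 h, then infected with ZIKV MR766 (MOI = 0.5) for 24 h. NS1 was read by TR-FRET with two anti-NS1 antibodies, normalized to uninfected and infected wells.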

[4] = target: T1, Tyrosine-protein phosphatase non-receptor type substrate 1 (Homo sapiens) + Leukocyte surface antigen CD47 (Homo sapiens) (UniProt P78324+Q08722); experiment: CD47-SIRPalpha protein protein interaction - LANCE assay qHTS validation (AID 1347057; active = well fitted curve in the direction sought with a large enough effect in the signal ratio, with a control signal flat, not every such curve was filed as active; the % refers to the signal ratio; note: series mostly up to about 38 µM)
T1 sequence (P78324 whole entry, looked up): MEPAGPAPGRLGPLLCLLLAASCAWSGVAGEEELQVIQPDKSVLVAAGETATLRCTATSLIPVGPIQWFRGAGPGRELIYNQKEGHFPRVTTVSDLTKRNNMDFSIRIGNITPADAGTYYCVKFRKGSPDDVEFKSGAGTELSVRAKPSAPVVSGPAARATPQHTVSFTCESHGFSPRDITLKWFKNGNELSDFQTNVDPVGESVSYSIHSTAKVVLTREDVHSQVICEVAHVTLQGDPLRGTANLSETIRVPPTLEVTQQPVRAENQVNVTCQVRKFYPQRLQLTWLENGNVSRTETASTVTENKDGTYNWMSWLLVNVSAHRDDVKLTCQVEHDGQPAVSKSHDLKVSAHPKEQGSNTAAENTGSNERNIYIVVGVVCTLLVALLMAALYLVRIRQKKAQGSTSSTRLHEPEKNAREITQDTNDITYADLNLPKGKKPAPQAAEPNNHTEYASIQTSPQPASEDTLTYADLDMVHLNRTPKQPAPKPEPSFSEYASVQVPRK
T1 sequence (Q08722 whole entry, looked up): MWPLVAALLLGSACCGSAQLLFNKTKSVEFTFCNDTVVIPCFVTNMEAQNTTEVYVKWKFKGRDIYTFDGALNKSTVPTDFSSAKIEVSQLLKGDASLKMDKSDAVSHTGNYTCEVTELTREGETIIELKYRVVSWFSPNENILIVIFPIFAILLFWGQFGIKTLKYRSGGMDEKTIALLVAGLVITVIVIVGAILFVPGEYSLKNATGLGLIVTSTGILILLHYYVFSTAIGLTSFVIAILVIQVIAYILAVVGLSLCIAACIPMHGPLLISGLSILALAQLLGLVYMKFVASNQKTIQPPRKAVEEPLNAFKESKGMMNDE
Method in brief: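 First, His-tagged CD47 and Eu-labelled anti-His antibody met the compound for 30 min; next, site-specifically biotinylated SIRPalpha was added for 30 min; finally streptavidin-APC was added before reading the TR-FRET ratio.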

[5] = target: T1, Tyrosine-protein phosphatase non-receptor type substrate 1 (Homo sapiens) + Leukocyte surface antigen CD47 (Homo sapiens); experiment: CD47-SIRPalpha protein protein interaction - HTRF assay qHTS validation (AID 1347058; active = well fitted curve in the direction sought with a large enough effect in the signal ratio, not every such curve was filed as active; the % refers to the signal ratio;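 note: recombinant soluble extracellular CD47 with His tag and biotinylated SIRPalpha domains; series mostly up to about 38 µM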)
Method in brief: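 TR-FRET read (Ch1/Ch2 ratio) of soluble extracellular CD47 and Avi-biotinylated SIRPalpha domains in PBS pH 7.4 with 0.05% IGEPAL; 7-point compound titration. Sequential 30 min room-temperature steps; non-biotinylated SIRPalpha as control inhibitor.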

[6] = target: Parathyroid hormone/parathyroid hormone-related peptide receptor (Homo sapiens) (UniProt Q03431); experiment: qHTS for PTHR1 Agonists: Optimization Screen against the NCGC LOPAC library (AID 1347079);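 note: GloSensor cAMP luminescence in HEK-293 GP2 cells expressing human PTHR1 with IBMX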
Sequence of Parathyroid hormone/parathyroid hormone-related peptide receptor (Homo sapiens) (Q03431 whole entry, looked up): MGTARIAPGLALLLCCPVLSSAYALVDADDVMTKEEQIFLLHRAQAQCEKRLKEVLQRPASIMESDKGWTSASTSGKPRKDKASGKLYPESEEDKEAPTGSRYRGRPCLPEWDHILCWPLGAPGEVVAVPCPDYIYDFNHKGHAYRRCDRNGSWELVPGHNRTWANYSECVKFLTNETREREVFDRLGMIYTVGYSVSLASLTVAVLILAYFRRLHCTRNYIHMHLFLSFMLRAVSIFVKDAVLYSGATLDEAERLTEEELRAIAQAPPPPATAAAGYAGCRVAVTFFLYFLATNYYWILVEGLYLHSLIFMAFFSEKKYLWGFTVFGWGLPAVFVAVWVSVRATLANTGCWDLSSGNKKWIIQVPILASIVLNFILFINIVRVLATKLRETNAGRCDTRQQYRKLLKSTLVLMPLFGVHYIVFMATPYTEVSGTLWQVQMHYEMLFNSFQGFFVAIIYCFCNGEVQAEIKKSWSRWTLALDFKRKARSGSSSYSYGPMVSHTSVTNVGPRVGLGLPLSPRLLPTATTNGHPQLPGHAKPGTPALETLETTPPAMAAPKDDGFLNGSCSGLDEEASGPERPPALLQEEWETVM
Method in brief: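 Agonist readout: GloSensor cAMP luminescence, read after 15 min at room temperature. HEK-293-derived GP2 line carries PTHR1; compounds tested as a titration for 1 hr at 37C in presence of IBMX. M-PTH (1-15) served as control.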

[7] = target: T1, Tyrosine-protein phosphatase non-receptor type substrate 1 (Homo sapiens) + Leukocyte surface antigen CD47 (Homo sapiens); experiment: CD47-SIRPalpha protein protein interaction - Alpha assay qHTS validation (AID 1347059);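 note: bead proximity luminescence from CD47 binding SIRPalpha after compound preincubation with SIRPalpha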; note: potency is the fitted concentration of half-maximal effect
Method in brief: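 Biotinylated Avi-tagged SIRPalpha (25 nM) preincubated 30 min with compound, then His-tagged CD47 (12.5 nM) added 30 min; AlphaScreen with Ni-NTA acceptor and streptavidin donor beads. PBS pH 7.4, 0.05% IGEPAL, room temperature; 7-point titrations.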

Row | Structure (SMILES) | Potency [1] | Potency [2] | Potency [3] | Potency [4] | outcome [5] | Potency [6] | Potency [7]
1 | NC(CCCP(=O)(O)O)C(=O)O (stereo not drawn) | inactive | inactive | inactive | inactive | inactive | inactive | 
2 | CN1[C@@H](CC(=O)c2ccccc2)CCC[C@H]1C[C@H](O)c1ccccc1 | inactive | inactive | inactive | inactive | inactive | inactive | inactive
3 | Cn1cc(C2=C(c3ccc(Cl)cc3Cl)C(=O)NC2=O)c2ccccc21 | inactive | inactive | inactive | inactive | inactive | inactive | inactive
4 | O=C(O)CNC(=O)C(CS)Cc1ccccc1 (stereo not drawn) | inactive | inactive | inactive | inactive | inactive | inactive | inactive
5 | O=C(c1ccc(OCCCc2cnc[nH]2)cc1)C1CC1 | inactive | inactive | inactive | inactive | inactive | inactive | inactive
6 | Nc1nc(Nc2ccccc2)nc2c1ncn2[C@@H]1O[C@H](CO)[C@@H](O)[C@H]1O | inactive | inactive | inactive | inactive | inactive | inactive | inactive
7 | O=C(O)c1cc(=O)c2ccccc2[nH]1 | inactive | inactive | inactive | inactive | inactive | inactive | inactive
8 | c1cnc2c(c1)ccc1cccnc12 | inactive | inactive | 7.08 µM (active) | inactive | inactive | inactive | 0.185 µM (active)
9 | Fc1ccc(C(OCCCc2cnc[nH]2)c2ccc(F)cc2)cc1 | inactive | inactive | inactive | inactive | inactive | inactive | 
10 | COc1cc2c(CCNC(C)=O)c[nH]c2cc1Cl | inactive | inactive | inactive | inactive | inactive | inactive | 
11 | NC(=S)c1ccc[n+]([C@@H]2O[C@@H](COP(=O)([O-])OP(=O)(O)OC[C@H]3O[C@@H](n4cnc5c(N)ncnc54)[C@H](OP(=O)(O)O)[C@@H]3O)C(O)C2O)c1 (stereo partly drawn) | inactive | inactive | inactive | inactive | inactive | inactive | inactive
12 | O=C(/C=C/c1ccc(O)c(O)c1)OCCc1ccccc1 | inactive | inactive | inactive | inactive | inactive | inactive | 
13 | NCC1OC(O[C@H]2[C@H](O)[C@@H](OC3C(O)C(N)CC(N)C3OC3OC(CO)C(O)C(O)C3N)O[C@@H]2CO)C(N)C(O)C1O (stereo partly drawn) | inactive | inactive | inactive | inactive | inactive | inactive | 
14 | Nc1nc(Cl)nc2c1ncn2[C@@H]1O[C@H](CO)[C@@H](O)[C@H]1O | inactive | inactive | inactive | inactive | inactive | inactive | 
15 | O=C1NC(=O)/C(=C/c2ccc3nccnc3c2)S1 | inactive | inactive | inactive | inactive |  | inactive | inactive
16 | O=C(CCCCCN1CCN(c2ccccc2-c2ccccc2)CC1)NC1CCCc2ccccc21 (stereo not drawn) | inactive | inactive | inactive | inactive | inactive | inactive | inactive
17 | CN1CCc2cc(NC(=O)Nc3cccnc3)ccc21 | inactive | inactive | inactive | inactive | inactive | inactive | inactive
18 | O=C(O)CC1CCCc2ccccc2C1O (stereo not drawn) | inactive | inactive | inactive | inactive | inactive | inactive | 
19 | CN1CCc2ccccc2Cc2[nH]c3ccccc3c2CC1 | inactive | inactive | inactive | inactive |  | inactive | inactive
20 | Clc1ccc(N2CCN(Cc3c[nH]c4ncccc34)CC2)cc1 | inactive | inactive | inactive | inactive | inactive | inactive | 
21 | CCCCCCCCCCCCCCCC(=O)NCC(COP(=O)([O-])OCC[N+](C)(C)C)OCC (stereo not drawn) |  | inactive |  |  |  | inactive | 
22 | Brc1cc2c(cc1[C@H]1Nc3ccccc3[C@H]3C=CC[C@H]31)OCO2 |  |  | inactive | inactive | inactive |  | inactive
23 | O=[N+]([O-])c1ccc(CNc2nc(NCc3cccc(C(F)(F)F)c3)nc3nc[nH]c23)cc1 |  |  | inactive | inactive | inactive |  | inactive
24 | CN[C@H](CC(C)C)C(=O)N[C@H]1C(=O)N[C@@H](CC(N)=O)C(=O)N[C@H]2C(=O)N[C@H]3C(=O)N[C@H](C(=O)N[C@H](C(=O)O)c4cc(O)cc(O)c4-c4cc3ccc4O)[C@H](O)c3ccc(c(Cl)c3)Oc3cc2cc(c3O[C@@H]2O[C@H](CO)[C@@H](O)[C@H](O)[C@H]2O[C@H]2C[C@](C)(N)[C@H](O)[C@H](C)O2)Oc2ccc(cc2Cl)[C@H]1O |  |  | inactive | inactive | inactive |  | inactive
25 | CCCC(CCC)C(=O)OC1CC2CCC(C1)[N+]2(C)C (stereo not drawn) |  |  | inactive | inactive | inactive |  | inactive
